Test systems include NCI-H23 lung; NCI-H226 lung; NCI-H322M lung; HOP-62 NSCLC; NCI-H460 lung; HOP-92 NSCLC; NCI-H522 lung; A549/ATCC NSCLC; 786-0 renal; COLO 205 colon; DU-145 prostate; K-562 leukemia; MALME-3M melanoma; MDA-MB-231 breast; RXF 393 renal; SF-268 CNS; SF-295 CNS; SF-539 CNS; UACC-257 melanoma; M14 melanoma.
Experiment in all cases: NCI-60 one-dose screen, 48 h (100 = growth as untreated, 0 = no growth, -100 = all killed)
Holding throughout (conditions): 10 µM unless noted

About 83,000 compounds went through this panel and 20% of them were active in at least one assay; those are over-represented in the sample as a whole.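 Single-dose data. Exposure time 48 hours. Values below 10 considered active.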 Unmarked numbers belong to inactive results. Activity calls are given as the source filed them.

Take `COc1ccc2c(c1)c(-c1nc(-c3ccc4ccccc4c3)cs1)cn2C`: the growth with NCI-H23 lung is 87.1%; in the assay with NCI-H226 lung, 85.3%; in the assay with NCI-H322M lung, 85.1%; in the assay with HOP-62 NSCLC it was 90.4%; with NCI-H460 lung it was 98.4%; in the assay with HOP-92 NSCLC it was 93%. For the same molecule, the growth with NCI-H522 lung was 79.2%; with A549/ATCC NSCLC, 82.6%; in the assay with 786-0 renal, 75.4%; in the assay with COLO 205 colon it was 84%; with DU-145 prostate, 103%; in the assay with K-562 leukemia, 67.7%. The growth is 149% in the assay with MALME-3M melanoma; 80.2% with MDA-MB-231 breast; 69.1% in the assay on RXF 393 renal; 100% with SF-268 CNS; 104% with SF-295 CNS; 89% with SF-539 CNS. Also, the values for the growth with UACC-257 melanoma and in the assay on M14 melanoma were 94% and 96.9%, respectively.

For the molecule `CCOC(=O)c1cn2ncnc(Oc3ccc(NC(=O)NC4CC4)c(Cl)c3)c2c1C`, the growth with NCI-H23 lung is 84.6%; in the assay on NCI-H226 lung it was 71.4%; in the assay with NCI-H322M lung, 101%; with HOP-62 NSCLC, 90.9%; with NCI-H460 lung, 102%; in the assay on HOP-92 NSCLC it was 109%. Further, the growth in the assay on NCI-H522 lung was 75.9%; with A549/ATCC NSCLC it was 99.2%; in the assay with 786-0 renal, 93.5%; in the assay with COLO 205 colon, 108%; with DU-145 prostate it was 97%; in the assay on K-562 leukemia it was 73.6%. Further, the growth with MALME-3M melanoma was 95.3%; with MDA-MB-231 breast, 89.3%; in the assay with RXF 393 renal, 92.3%; in the assay on SF-268 CNS, 88.9%; with SF-295 CNS it was 84.8%; with SF-539 CNS it was 79.5%. Besides, the results for the growth in the assay with UACC-257 melanoma and in the assay on M14 melanoma were 100% and 98.9%, respectively.

For `Cc1nc2sc(C(=O)Nc3cccc4ccccc34)c(N)c2cc1C(=O)c1ccccc1`, the growth in the assay on NCI-H23 lung is 40.2%; in the assay with NCI-H226 lung, 68.3%; with NCI-H322M lung it was 62.4%; in the assay with HOP-62 NSCLC it was 42.5%; in the assay on NCI-H460 lung, 7.31% (active); in the assay with HOP-92 NSCLC, 77.6%. The growth with NCI-H522 lung is 15.5%; in the assay with A549/ATCC NSCLC it was 23.5%; in the assay with 786-0 renal it was 42.5%; in the assay on COLO 205 colon, -2.82% (active); in the assay with DU-145 prostate, 18.3%; with K-562 leukemia, 9.45% (active). The growth in the assay on MALME-3M melanoma was 58.5%; in the assay with MDA-MB-231 breast it was 15.2%; with RXF 393 renal it was 22.6%; in the assay with SF-268 CNS, 53.4%; in the assay with SF-295 CNS, 10.4%; in the assay on SF-539 CNS, -12.1% (active). In addition, the growth in the assay with UACC-257 melanoma is 72.7%; with M14 melanoma it was 12.4%.

Turning to `Cc1ccc(S(=O)(=O)OCC#CCOS(=O)(=O)c2ccc(C)cc2)cc1`, the growth in the assay on NCI-H23 lung is 59.3%; with NCI-H226 lung it was 84.3%; with NCI-H322M lung, 93.9%; in the assay on HOP-62 NSCLC, -12.9% (active); with NCI-H460 lung it was 13.4%; in the assay with HOP-92 NSCLC it was 40.2%. Besides, the growth in the assay on NCI-H522 lung is -65.4% (active); in the assay with A549/ATCC NSCLC, 17.1%; in the assay with 786-0 renal, 74.5%; with COLO 205 colon, 52.6%; in the assay on DU-145 prostate, 52.2%; in the assay on K-562 leukemia, 40.2%. Moreover, the growth in the assay with MALME-3M melanoma is -65.9% (active); with MDA-MB-231 breast it was 57.9%; in the assay on RXF 393 renal, 58.6%; with SF-268 CNS, 53.8%; in the assay with SF-295 CNS it was 42.2%; with SF-539 CNS it was 81.9%. Further, the growth with UACC-257 melanoma is 66.8%; with M14 melanoma it was 43.6%.

For the molecule `COc1ccc(Cl)cc1Nc1nc(C(F)(F)F)ccc1C(=O)N/N=C/c1ccc([N+](=O)[O-])cc1`, the growth with NCI-H23 lung is 18%; with NCI-H226 lung, 13.6%; in the assay with NCI-H322M lung, -1.09% (active); in the assay with HOP-62 NSCLC, 11.4%; in the assay on NCI-H460 lung, 0.872% (active); with HOP-92 NSCLC, -47.7% (active). The growth in the assay with NCI-H522 lung is -8.55% (active); in the assay on A549/ATCC NSCLC, 6.02% (active); with 786-0 renal it was 8.42% (active); with COLO 205 colon it was 9.91% (active); in the assay with DU-145 prostate, 12.8%; in the assay on K-562 leukemia, 2.07% (active). The growth in the assay with MALME-3M melanoma was 11.5%; with MDA-MB-231 breast it was -14.9% (active); in the assay with RXF 393 renal, 13%; in the assay on SF-268 CNS, 15.3%; with SF-295 CNS, -52% (active); in the assay on SF-539 CNS, 10.8%. Also, the growth in the assay on UACC-257 melanoma is -3.41% (active); in the assay on M14 melanoma, 36.2%.

On to `CN1CC(c2ccc(Br)cc2)C(C(=O)c2ccc(Br)cc2)C12C(=O)Nc1ccccc12` (stereo not given), for which the growth in the assay on NCI-H23 lung was 67.7%; with NCI-H226 lung it was 73.5%; in the assay with NCI-H322M lung, 89.9%; in the assay with HOP-62 NSCLC, 69%; in the assay with NCI-H460 lung, 73.3%; with HOP-92 NSCLC, 70.2%. Also, the growth is 58.2% in the assay with NCI-H522 lung; 59.2% in the assay on A549/ATCC NSCLC; 79.2% in the assay on 786-0 renal; 76.6% in the assay with COLO 205 colon; 83.5% in the assay on DU-145 prostate; 44.8% with K-562 leukemia. The growth in the assay with MALME-3M melanoma is 81.7%; in the assay with MDA-MB-231 breast it was 81.7%; with RXF 393 renal it was 69.7%; with SF-268 CNS it was 69.5%; with SF-295 CNS, 78.5%; with SF-539 CNS, 90.5%. In addition, the growth in the assay on UACC-257 melanoma was 85.5%; in the assay on M14 melanoma it was 76%.

Turning to `CCN(CC)C(=O)C1=C(C)NC(=O)NC1c1ccc2c(c1)OCO2` (stereo not given), the growth in the assay on NCI-H23 lung is 103%; in the assay on NCI-H226 lung, 100%; with NCI-H322M lung, 109%; in the assay with HOP-62 NSCLC, 105%; in the assay with NCI-H460 lung, 106%; in the assay with HOP-92 NSCLC, 109%. Also, the growth in the assay on NCI-H522 lung was 96.6%; in the assay with A549/ATCC NSCLC, 106%; with 786-0 renal it was 106%; in the assay with COLO 205 colon, 114%; in the assay with DU-145 prostate it was 113%; in the assay with K-562 leukemia it was 101%. The growth with MALME-3M melanoma was 108%; with MDA-MB-231 breast, 108%; in the assay with RXF 393 renal, 102%; in the assay with SF-268 CNS, 102%; in the assay with SF-295 CNS, 103%; in the assay on SF-539 CNS, 96.2%. Further, the growth in the assay with UACC-257 melanoma is 103%; in the assay on M14 melanoma, 104%.

Values taken from PubChem BioAssay (NCI).
